# The list is not random: actives were taken first. Their share in the collection is about 10%.
# GLS inhibitor – inhibitors of human glutaminase (GLS); O94925; GLS enzymatic activity, qHTS titration; Potency, µM (doses to about 45.5 µM), for inactives: at the highest dose activity change, negative = inhibition, most hits filed as inhibitors; 410,000 compounds, 0.21% hits; AID 624170; further: on the % scale 0 is the no-effect control and ±100 the full control effect
#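 hKGA in 45 mM KH2PO4 (pH 8.2), 0.02% Tween-20 with compound, then 1mM L-Glutamine (stock as added) plus glutamate oxidase/HRP/Amplex red coupling mix. Fluorescence read initially and after 30 min at RT; signal change reflects glutamate formation.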
# JMJD2A Tudor inh – JMJD2A Tudor domain (human) inhibition; AID 504339; AlphaScreen JMJD2A-Tudor / H3K4me3 peptide binding; 390,000 compounds, 4.4% hits; Potency, µM (series often up to 114 µM), for the others: at the top dose activity change, negative = inhibition, most hits filed as inhibitors; O75164; further: on the % scale 0 is the no-effect control and ±100 the full control effect; nearly all actives have a fitted effect of over 50% in size
# BAZ2B block – BAZ2B (human) inhibition; Q9UIF8; AlphaScreen BAZ2B-H3K14Ac peptide displacement; Potency, µM (titrated, usually from 114 µM), for inactives: top-dose activity change, negative = inhibition, actives largely listed as inhibitors; 360,000 compounds, 4.4% hits; AID 504333; further: on the % scale 0 is the no-effect control and ±100 the full control effect; nearly all actives have a fitted effect of over 60% in size
#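 Multi-concentration screen (max 110 uM) measuring displacement of acetylated histone H3 peptide from BAZ2B by AlphaScreen, using 50 nM protein, 50 nM peptide and 10 ug/mL streptavidin donor plus Ni-chelate acceptor beads.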
# HP1b chromo inh – HP1-beta chromodomain-methylated histone interaction inhibition; P83916; AlphaScreen HP1-beta / biotin-H3K9me3 peptide binding; Potency, µM (top dose mostly 114 µM), without a hit: at the highest dose activity change, negative = inhibition, actives largely listed as inhibitors; 390,000 compounds, 0.56% hits; further: nearly all actives have a fitted effect of over 70% in size
#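 AlphaScreen: HP1-beta (50 nM) preformed 30 min with biotin-H3(1-18)K9me3 peptide (50 nM) in PBS pH 7.4, 0.01% Tween-20. Compound added for 30 min at RT, then streptavidin donor/nickel chelate acceptor beads (10 ug/mL) for 30 min.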
# G9a block – G9a (human) methyltransferase inhibition. Q96KQ7. G9a H3K9 monomethylation, AlphaScreen, 2 h. Potency, µM (top dose mostly 102 µM), without a hit: top-dose activity, negative = inhibition, hits mostly inhibitors. 350,000 compounds, 8.8% hits. AID 504332; further: on the % scale 0 is the no-effect control and ±100 the full control effect; nearly all actives have a fitted effect of over 75% in size
#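 Readings reflect AlphaScreen signal from monomethyl-H3K9 antibody detection. HMT at 20 nM; substrate b-H3K9 500 nM; cofactor SAM 20 uM; 2 h RT reaction; compounds tested as titrations in qHTS with 15 min preincubation.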
# * marks the source's active call; other numbers are inactive results; ? = inconclusive; · = no result given; [ ] = remark or other dose. The call rests on the fitted dose curve; in most records, active means well fitted curve in the direction sought with a large enough effect; inconclusive means small, poorly fitted or top-dose-only effect, or another doubt; inactive means no such curve, though single readings can be large; an effect the other way counts as inactive or inconclusive. Potency means the concentration at half of the fitted maximal effect.
SMILES,GLS inhibitor,JMJD2A Tudor inh,BAZ2B block,HP1b chromo inh,G9a block
Cc1ccc(-c2cc(-c3ccccc3Cl)c(C#N)c(N)n2)o1,30%,?,?,?,?
Cc1ccc(/C=N/n2c(-c3cccc(Cl)c3)n[nH]c2=S)o1,-4%,?,-11%,7%,1µM*
CCNCC(=O)Nc1ccc(N2CCOCC2)cc1,5%,-16%,?,19%,?
COc1ccccc1NCc1cccn1-c1nnc(N2CCCCCC2)s1,-4%,45µM*,-2%[57.1 µM],-13%,?
CC1(C)CC(=O)C2=C(C1)Nc1[nH]c(=S)[nH]c(=O)c1C2c1ccccc1 (stereo not given),-18%,45µM*,-35%,-3%,11µM*
CCOc1cc(CN2CCCCC2)ccc1OC,0%,-14%,4%,10%,-5%[59 µM]
Cc1c(C#N)c(N)nc(Cl)c1C#N,-4%,-1%,-2%,21%,-40%
COc1ccc(CN2CCNC(=O)C2CC(=O)NCCc2cnccn2)cc1C (stereo not given),-7%,-10%,-23%,39%,79µM*
COc1ccc(OCC(=O)NC(=S)Nc2ccc(S(=O)(=O)Nc3cc(OC)nc(OC)n3)cc2)cc1,19%,-1%,-25%,15%,-50%[59 µM]
COc1cccc(/C=N/NC(=O)c2cc3cc([N+](=O)[O-])ccc3s2)c1O,-7%,63µM*,22µM*,?,?
Cc1nn(CC(=O)OCCOc2ccc(Br)cc2)c(C)c1[N+](=O)[O-],1%,4%,4%,56%,25%
O=C(CCS(=O)(=O)c1ccc2c(c1)NC(=O)CO2)NCCc1ccc(Cl)cc1,-6%,-10%,-6%,33%,8%
Cc1cc(C(=O)Nc2cccnc2Cl)on1,-1%,15%,7%,27%,9%[59 µM]
O=C(CSc1nnc(-c2ccco2)o1)NC(=O)Cc1ccccc1,5%,-17%,79µM*,16%,?
COc1ccc(Cl)cc1-n1c(=S)sc2c(=O)[nH]c(SCC(=O)C(C)(C)C)nc21,7%,-31%,-14%,15%,-24%
CCN1C(=O)/C(=C/C=C2/Sc3ccccc3N2CCO)SC1=S,0%,-18%,-33%,-21%,45µM*
O=C(O/N=C\c1ccc(N2CCCCC2)c([N+](=O)[O-])c1)c1c(F)cccc1F,-5%,?,?,?,14µM*
Cc1cc(NC(=S)N(CCCN2CCN(C)CC2)Cc2ccco2)ccc1Cl,?,-17%,-27%,6%,32µM*
CCS(=O)(=O)Nc1cc(-c2nc3cccnc3s2)ccc1C,7%,1%,9%,23%,50µM*
C=CCn1c(C(C)NC(=O)c2ccc(C)cc2)n[nH]c1=S (stereo not given),-5%,8.9µM*,3%,24%,40µM*
O=C(NCC1CCCO1)C1CCCN1C(=O)NC1CCCCC1 (stereo not given),0%,-15%,5%,19%,15%
CCCN(CCC)CCNC(=O)c1cc2c(=O)n(C)c3ccccc3c2n1C,12%,35µM*,-1%,14%,?
CC(C)(C)c1ccc(-c2n[nH]c(=S)n2Cc2ccccc2)cc1,0%,-4%,-11%,30%,-39%
O=C(N/N=C/c1cc([N+](=O)[O-])ccc1O)C12CC3CC(CC(C3)C1)C2,-4%,-26%,-23%,20%,-6%
CCOC(=O)C1CCCN(C(=O)c2ccc([N+](=O)[O-])cc2)C1 (stereo not given),-4%,-11%,-7%,21%,0%[59 µM]
SMILES,GLS inhibitor,JMJD2A Tudor inh,BAZ2B block,HP1b chromo inh,G9a block
Cc1ccc2nc(-c3ccc(Cl)c(NC(=O)COc4ccc([N+](=O)[O-])cc4)c3)oc2c1,2%,-12%,-3%,52%,9%[59 µM]
Cn1c(SCc2cccnc2)nnc1-c1c[nH]c2ccccc12,-1%,-8%,2%,24%,-4%
Cc1ccc2nc(NC(=O)CNS(=O)(=O)c3ccc(Br)s3)sc2c1,-1%,50µM*,-15%,6%,?
COc1ccc(N/N=C(C)/C(=N/O)C(=O)Nc2ccccc2)cc1,26%,?,-38%,?,22µM*
CCOC(=O)/C(=N/Nc1ccccc1OC)N1CCCc2ccccc21,38%,-3%,-16%,41%,2.5µM*
CCN(CCCNC(=O)C1CCN(S(=O)(=O)CC)CC1)c1cccc(C)c1,28%,-23%,-35%,7%,?
CCOC(=O)N1CCN(C(=O)c2ccc(S(=O)(=O)Nc3ccc(C)cc3)cc2)CC1,11%,-19%,·,34%,·
CCN(CC)C(=O)[C@H]1C[C@H](CC(=O)NCc2ccco2)C(=O)N2CCc3c([nH]c4cc(-c5ccco5)ccc34)[C@]12C,5%,50µM*,·,?,·
O=C(N/N=C/c1cc([N+](=O)[O-])ccc1O)NC12CC3CC(CC(C3)C1)C2,10µM*,-30%,?,21%,2%[59 µM]
COc1cccc(C2C(C(=O)c3cccs3)=C(O)C(=O)N2c2cc(C)on2)c1 (stereo not given),-2%,-4%,?,30%,?
Cc1ccc(C(=O)OCC(=O)Nc2ccccc2)cc1NC(=O)c1ccco1,1%,5%,·,15%,8%[59 µM]
COc1cc(C2C(C(=O)c3ccc(C)o3)=C(O)C(=O)N2c2cc(C)on2)ccc1O (stereo not given),6%,?,?,5%,45µM*
O=C(NN1C(=O)/C(=C/c2cccs2)SC1=S)c1cccnc1,1%,-23%,-31%,20%,50µM*
COc1ccc(NC(=O)c2cc(-c3ccccc3)nc3c2cnn3C(C)C)cc1,-13%,79µM*,-3%,?,22%[2.33 µM]
COc1ccccc1N1CCN(S(=O)(=O)c2cccc3nsnc23)CC1,2%,?,?,-22%,?
CC(C)C[C@@H]1NC(=O)[C@H](C(C)C)NC(=O)c2cc([N+](=O)[O-])cc(I)c2NCC[C@@H](C(N)=O)NC1=O,-13%,-20%,79µM*,23%,13µM*
Cc1c(C)n(Cc2ccccc2)c2ccc(C(=O)NCc3ccccc3F)cc12,1%,-27%,-22%,35%,?
Cc1ccc(NC(=O)CN2C(=O)S/C(=C/c3ccc(O)c([N+](=O)[O-])c3)C2=O)cc1C,10%,22µM*,14µM*,?,·
O=c1c2ccc(F)cc2sn1-c1ccccc1,7.1µM*,·,·,·,·
CN(CC(=O)Nc1ccc(N2CCOCC2)cc1)CC(=O)Nc1ccc(Cl)cc1[N+](=O)[O-],-10%,?,56µM*,?,56µM*
CC(C)(C)c1ccc(OCCC(=O)OCC(=O)Nc2ccc(N3CCOCC3)cc2)cc1,-9%,-11%,9%,29%,45µM*
CCn1c(COc2ccccc2C)nnc1SCC(=O)N1CCN(c2ccccc2)CC1,47%,-30%,-9%,16%,10%[12.7 µM]
COc1ccc(NC(=O)C2=CC(c3ccc(C)cc3)=NS(=O)(=O)N2C)cc1OC,-6%,?,?,-10%,?
Cc1ccc(C(=O)OCC(=O)c2c(N)n(C)c(=O)n(C)c2=O)cc1S(=O)(=O)N1CCCCC1,1%,-19%,-12%,4%,2%
C1=C(c2ccccc2)N2CCN=C2S1,14%,-12%,-2%,21%,-36%[59 µM]
O=C(O)c1c[nH]c2c([N+](=O)[O-])cccc2c1=O,136%,20µM*,·,79µM*,·
COc1ccc(-c2cc(-c3ccco3)[nH]c(=O)c2C#N)cc1OC,-14%,?,56µM*,12%,10µM*
Cc1nn(C)c(-c2n[nH]c(=S)n2-c2ccccc2)c1Cl,5%,35µM*,3%,19%,3.2µM*
O=C(OCCOc1ccc(F)cc1)c1ccc(S(=O)(=O)N2CCCC2)cc1,0%,30%,16%,52%,0%[2.33 µM]

# Screening results: PubChem, National Center for Advancing Translational Sciences (NCATS)
